Data reported in PubChem BioAssay (EPA / NIEHS).
The source made the active and inactive calls. How the source made its calls: active means hit-call score of the fitted dose curve at least 0.9, where 1 is the maximum; inactive means score below 0.9.

Columns and labels:
[1] = read-out: urokinase plasminogen activator (uPA), PLAU (gene 5328); assay: BSK_KF3CT_uPA: BioMAP Diversity Plus: KF3CT Assay for urokinase plasminogen activator (uPA) Biomarker Activity (AID 2283075); details: primary human keratinocytes with fibroblasts; actives raise or lower the signal
How it was run: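 ELISA readout of uPA, analyzed for signal gain or loss relative to DMSO, from a human primary keratinocyte–foreskin fibroblast co-culture measured 24 h after chemical treatment.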

CD40, CD40 (gene 958) [2] = assay: BSK_LPS_CD40: BioMAP Diversity Plus: LPS Assay for CD40 Biomarker Activity (AID 2283076); details: primary human HUVEC with PBMC; actives raise or lower the signal
How it was run: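 Primary human umbilical vein endothelial cells co-cultured with peripheral blood mononuclear cells, LPS-stimulated, were dosed with chemical and read 24 h later. CD40 levels were measured by ELISA and fitted bidirectionally against DMSO as negative control and baseline.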

[3] = read-out: E-selectin (Homo sapiens) (UniProt P16581); assay: BSK_LPS_Eselectin: BioMAP Diversity Plus: LPS Assay for Eselectin Biomarker Activity (AID 2283077); details: primary human HUVEC with PBMC; actives raise or lower the signal
How it was run: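 Human umbilical vein endothelial cells co-cultured with peripheral blood mononuclear cells under LPS stimulation; E-selectin measured by ELISA 24 h after chemical dosing. Activity fitted bidirectionally against DMSO as negative control and baseline.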

[4] = read-out: Interleukin-8 (IL8), CXCL8 (gene 3576); assay: BSK_LPS_IL8: BioMAP Diversity Plus: LPS Assay for Interleukin-8 (IL8) Biomarker Activity (AID 2283078); details: primary human HUVEC with PBMC; actives raise or lower the signal
How it was run: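 Human umbilical vein endothelial cells co-cultured with PBMC were stimulated with LPS; IL-8 levels were measured by ELISA 24 h after chemical dosing. Activity was fitted bidirectionally against DMSO as negative control and baseline.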

[5] = BSK_LPS_SRB: Viability Assessment in the BioMAP Diversity Plus: LPS Assay (AID 2283079); details: primary human HUVEC with PBMC;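 further: total protein by sulforhodamine B absorbance as a cytotoxicity measure; measured one day after compound addition; fitted in both directions against DMSO so loss or gain of signal counts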
How it was run: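 Human umbilical vein endothelial cells co-cultured with PBMC (LPS system) were dosed for 24 h. Total protein was stained with 0.1% sulforhodamine B after 10% TCA fixation, read at 560 nm, and fitted bidirectionally against DMSO baseline.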

[6] = read-out: Interleukin-1 alpha (IL1a), IL1A (gene 3552); assay: BSK_LPS_IL1a: BioMAP Diversity Plus: LPS Assay for Interleukin-1 alpha (IL1a) Biomarker Activity (AID 2283080); details: primary human HUVEC with PBMC; actives raise or lower the signal
How it was run: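 Human umbilical vein endothelial cells co-cultured with peripheral blood mononuclear cells were LPS-stimulated and exposed to test chemicals for 24 h. IL-1 alpha was quantified by ELISA, with bidirectional curve fitting against DMSO as the negative control and baseline.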

[7] = read-out: Monocyte Chemoattractant Protein-1 (MCP1), CCL2 (gene 6347); assay: BSK_LPS_MCP1: BioMAP Diversity Plus: LPS Assay for Monocyte Chemoattractant Protein-1 (MCP1) Biomarker Activity (AID 2283081); details: primary human HUVEC with PBMC; actives raise or lower the signal
How it was run: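 HUVEC plus PBMC co-culture (human primary cells, LPS system) exposed to test chemical for 24 h; MCP-1 measured by ELISA. Bidirectional curve fitting against DMSO baseline; parallel SRB total-protein staining flags overt cytotoxicity.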

[8] = BSK_LPS_PGE2: BioMAP Diversity Plus: LPS Assay for Prostaglandin E2 (PGE2) Biomarker Activity (AID 2283082); details: primary human HUVEC with PBMC; actives raise or lower the signal
How it was run: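 LPS-activated HUVEC/PBMC co-culture; cmpd dosed, 24 h; PGE2 by ELISA; bidirectional fit vs DMSO; SRB (0.1%, TCA-fixed, 560 nm) in parallel plates for overt cytotox.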

[9] = read-out: Macrophage colony-stimulating factor (MCSF), CSF1 (gene 1435); assay: BSK_LPS_MCSF: BioMAP Diversity Plus: LPS Assay for Macrophage colony-stimulating factor (MCSF) Biomarker Activity (AID 2283083); details: primary human HUVEC with PBMC; actives raise or lower the signal
How it was run: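 Human umbilical vein endothelial cells co-cultured with peripheral blood mononuclear cells were exposed to compound for 24 h. M-CSF levels were measured by ELISA, and bidirectional curve fitting used DMSO as the negative control and baseline.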

[10] = read-out: Tissue Factor, F3 (gene 2152); assay: BSK_LPS_TissueFactor: BioMAP Diversity Plus: LPS Assay for Tissue Factor Biomarker Activity (AID 2283084); details: primary human HUVEC with PBMC; actives raise or lower the signal
How it was run: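 Human umbilical vein endothelial cells co-cultured with peripheral blood mononuclear cells were dosed and stimulated with LPS. Cell-surface CD142 was quantified by ELISA at 24 h. Activity was fitted bidirectionally against DMSO baseline.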

[11] = read-out: Tumor necrosis factor (Homo sapiens) (UniProt P01375); assay: BSK_LPS_TNFa: BioMAP Diversity Plus: LPS Assay for Tumour Necrosis Factor alpha (TNFa) Biomarker Activity (AID 2283085); details: primary human HUVEC with PBMC; actives raise or lower the signal
How it was run: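 Read-out is ELISA of TNFa in primary human endothelial cell–PBMC co-cultures at 24 h after compound. Activity in either direction was fitted against DMSO.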

[12] = read-out: Vascular cell adhesion molecule 1 (VCAM1), VCAM1 (gene 7412); assay: BSK_LPS_VCAM1: BioMAP Diversity Plus: LPS Assay for Vascular cell adhesion molecule 1 (VCAM1) Biomarker Activity (AID 2283086); details: primary human HUVEC with PBMC; actives raise or lower the signal
How it was run: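 HUVEC + PBMC co-culture, LPS system; compound 24 h; VCAM-1 by ELISA; bidirectional fit vs DMSO control; parallel SRB (0.1%, TCA-fixed, 560 nm) for cytotoxicity.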

CD38, CD38 (gene 952) = assay: BSK_SAg_CD38: BioMAP Diversity Plus: SAg Assay for CD38 Biomarker Activity (AID 2283087); details: primary human HUVEC with PBMC; actives raise or lower the signal
How it was run: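 Human HUVEC plus PBMC co-culture stimulated with superantigen; CD38 measured by ELISA 24 h after chemical dosing. Fluorescence read-out, bidirectional fit against DMSO; cytotoxicity tracked in parallel by SRB and Alamar Blue.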

CD40, CD40 (gene 958) [13] = assay: BSK_SAg_CD40: BioMAP Diversity Plus: SAg Assay for CD40 Biomarker Activity (AID 2283088); details: primary human HUVEC with PBMC; actives raise or lower the signal
How it was run: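 Human umbilical vein endothelial cells co-cultured with PBMC; CD40 levels measured by ELISA with fluorescence read-out 24 h after chemical dosing. Gain or loss of signal fitted bidirectionally against DMSO baseline.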

CD69, CD69 (gene 969) = assay: BSK_SAg_CD69: BioMAP Diversity Plus: SAg Assay for CD69 Biomarker Activity (AID 2283089); details: primary human HUVEC with PBMC; actives raise or lower the signal
How it was run: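 Endothelial/PBMC co-culture; chemical added; 24 h incubation; CD69 ELISA with fluorescence detection; bidirectional fit vs DMSO.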

[14] = read-out: Monocyte Chemoattractant Protein-1 (MCP1), CCL2 (gene 6347); assay: BSK_SAg_MCP1: BioMAP Diversity Plus: SAg Assay for Monocyte Chemoattractant Protein-1 (MCP1) Biomarker Activity (AID 2283090); details: primary human HUVEC with PBMC; actives raise or lower the signal
How it was run: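 MCP-1 levels in the endothelial–PBMC SAg co-culture were quantified by ELISA at 24 h post-dosing; both increases and decreases versus DMSO scored. Cytotoxicity monitored by SRB total protein in parallel cultures.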

[15] = read-out: E-selectin (Homo sapiens) (UniProt P16581); assay: BSK_SAg_Eselectin: BioMAP Diversity Plus: SAg Assay for Eselectin Biomarker Activity (AID 2283091); details: primary human HUVEC with PBMC; actives raise or lower the signal
How it was run: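 HUVEC co-cultured with PBMC, compound dosed then read at 24 h; E-selectin measured by ELISA. Activity fitted bidirectionally against DMSO as negative control and baseline.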

[16] = read-out: Monokine induced gamma interferon (MIG), CXCL9 (gene 4283); assay: BSK_SAg_MIG: BioMAP Diversity Plus: SAg Assay for Monokine induced gamma interferon (MIG) Biomarker Activity (AID 2283092); details: primary human HUVEC with PBMC; actives raise or lower the signal
How it was run: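 Measures CXCL9 protein by ELISA in a human vascular primary-cell co-culture (umbilical vein endothelium with PBMC) 24 h after chemical addition. Activity is scored up or down from the DMSO control.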

[17] = read-out: Interleukin-8 (IL8), CXCL8 (gene 3576); assay: BSK_SAg_IL8: BioMAP Diversity Plus: SAg Assay for Interleukin-8 (IL8) Biomarker Activity (AID 2283094); details: primary human HUVEC with PBMC; actives raise or lower the signal
How it was run: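 ELISA read-out of IL-8 in a primary human vascular co-culture (umbilical vein endothelium plus PBMC), taken 24 h after compound addition. Values derive from bidirectional fits against DMSO negative controls.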

[18] = BSK_SAg_PBMCCytotoxicity: PBMC Cytotoxicity Assessment in the BioMAP Diversity Plus: SAg Assay (AID 2283093); details: primary human HUVEC with PBMC;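 further: PBMC viability measured as Alamar Blue reduction fluorescence at 546/580 nm; fitted both ways against DMSO so a hit may be loss or gain of signal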
How it was run: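 Compound added to 75,000 PBMC/well for 1 h; SEB and TSST-1 then added at 20 ng/mL final each; 90 h incubation; Alamar Blue 6 h; read 546/580 nm ex/em. Activity fitted bidirectionally relative to DMSO baseline.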

Measured: outcome

E-selectin (Homo sapiens), sequence (P16581 whole entry, looked up): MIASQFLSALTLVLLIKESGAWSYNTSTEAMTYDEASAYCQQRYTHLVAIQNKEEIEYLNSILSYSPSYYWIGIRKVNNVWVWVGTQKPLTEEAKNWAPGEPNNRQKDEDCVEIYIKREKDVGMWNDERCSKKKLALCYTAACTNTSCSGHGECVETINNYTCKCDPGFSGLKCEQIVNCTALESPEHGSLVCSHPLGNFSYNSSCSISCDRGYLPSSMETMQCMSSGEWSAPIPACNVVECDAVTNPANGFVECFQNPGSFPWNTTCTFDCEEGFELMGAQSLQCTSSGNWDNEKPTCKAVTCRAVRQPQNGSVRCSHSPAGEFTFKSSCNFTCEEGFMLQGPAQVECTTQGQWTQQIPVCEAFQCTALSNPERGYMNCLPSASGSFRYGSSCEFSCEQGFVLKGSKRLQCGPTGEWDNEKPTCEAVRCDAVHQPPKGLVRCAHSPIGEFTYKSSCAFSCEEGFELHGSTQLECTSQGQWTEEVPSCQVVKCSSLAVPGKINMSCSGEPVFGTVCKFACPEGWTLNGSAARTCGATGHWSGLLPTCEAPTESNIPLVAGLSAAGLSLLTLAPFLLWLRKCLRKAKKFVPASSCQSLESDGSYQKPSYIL
Tumor necrosis factor (Homo sapiens), sequence (P01375 whole entry, looked up): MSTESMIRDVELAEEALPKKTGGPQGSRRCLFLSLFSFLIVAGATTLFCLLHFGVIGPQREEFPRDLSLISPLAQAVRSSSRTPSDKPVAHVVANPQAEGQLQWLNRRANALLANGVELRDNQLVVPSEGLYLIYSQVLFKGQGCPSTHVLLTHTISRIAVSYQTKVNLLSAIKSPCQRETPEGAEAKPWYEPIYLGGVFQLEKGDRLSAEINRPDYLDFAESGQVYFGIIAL

CC(COCC(C)OC(=O)c1ccccc1)OC(=O)c1ccccc1 (centres undefined)
not listed: [18]
inactive: all other assays above

CCCCCCCCCCCCCCCCO
inactive: all assays above

CC(C)COC(=O)CCCCC(=O)OCC(C)C
inactive: all assays above
